Laboratory results published in PubChem BioAssay (NCI).
This is part of a sample that, as a whole, favours compounds with a hit. Of some 79,000 tested, about 15% had one in any assay. Unmarked numbers belong to inactive results. Calls of active or inactive are those of the source. Rule as the data show it: active = growth inhibition above about 70%; inactive = the rest.

Legend:
[1] = NCI Yeast Anticancer Drug Screen. Data for the rad50 strain (AID 155);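 also: 0% = growth of vehicle-only cultures of the same strain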; details: S. cerevisiae rad50 strain growth inhibition, hits give high values
Procedure, shortened: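 Compounds were tested on a yeast strain with an engineered DNA damage repair alteration; the reported value is growth inhibition normalised to vehicle treatment.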

[2] = NCI Yeast Anticancer Drug Screen. Data for the mec2-1 strain (AID 157); details: S. cerevisiae mec2-1 strain, hits give high values
Procedure, shortened: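 Growth inhibition is read against vehicle-treated controls after compound exposure of the mec2-1 yeast strain, which is defective in DNA damage repair or cell cycle control.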

[3] = NCI Yeast Anticancer Drug Screen. Data for the sgs1 mgt1 strain (AID 161);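 also: 0% = growth of cultures given vehicle only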; details: S. cerevisiae sgs1 mgt1 strain, hits give high values
Procedure, shortened: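 Growth of a repair-deficient yeast mutant was monitored after compound treatment and expressed as inhibition relative to vehicle-treated cultures.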

[4] = NCI Yeast Anticancer Drug Screen. Data for the cln2 rad14 strain (AID 165);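 also: 0% = growth equal to vehicle treated cultures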; details: S. cerevisiae cln2 rad14 strain, hits give high values
Procedure, shortened: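 Growth inhibition, relative to vehicle-treated controls, is the read-out. The test organism is a yeast strain with defined genetic alterations, cln2 rad14.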

[5] = NCI Yeast Anticancer Drug Screen. Data for the bub3 strain (AID 167); details: S. cerevisiae bub3 mutant strain, hits give high values
Procedure, shortened: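 Growth of a checkpoint-deficient yeast mutant is measured after compound exposure. Values represent inhibition relative to vehicle.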

[6] = NCI Yeast Anticancer Drug Screen. Data for the mlh1 rad18 strain (AID 175); details: S. cerevisiae mlh1 rad18 strain growth inhibition, hits give high values
Procedure, shortened: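 Cells of a genetically altered yeast strain, deficient in DNA damage repair, were treated with compound. Their growth was then compared with that of vehicle-treated cultures to give inhibition.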

[7] = at 5.0 µM (retest, dose inferred, filed as 0.5)
[8] = at 50.0 µM (retest, dose inferred, filed as 5.0)

Structure (SMILES) | growth inhibition [1, 7] | growth inhibition [1, 8] | growth inhibition ([1]; at 50.0 µM) | growth inhibition [2, 7] | growth inhibition [2, 8] | growth inhibition ([2]; at 50.0 µM) | growth inhibition [3, 7] | growth inhibition [3, 8] | growth inhibition ([3]; at 50.0 µM) | growth inhibition [4, 7] | growth inhibition [4, 8] | growth inhibition ([4]; at 50.0 µM) | growth inhibition [5, 7] | growth inhibition [5, 8] | growth inhibition ([5]; at 50.0 µM) | growth inhibition [6, 7] | growth inhibition [6, 8] | growth inhibition ([6]; at 50.0 µM)
c1cc2n[pH]nc2cn1 (stereo not given) | -10% | 5% | 5.55% | -3% | -8% | 11.2% | -2% | -6% | 21.2% | 5% | -8% | 1.2% | -1% | 2% | 11.6% | 6% | 6% | 43.5%
CC1=C2C(=CC(C)(C)[C@@H]2O)C(=O)[C@](C)(O)C12CC2 | 44% | 92% (active) | 80.6% (active) | 12% | 96% (active) | 89.8% (active) | 53% | 91% (active) | 80.8% (active) | 23% | 90% (active) | 84.8% (active) | 12% | 39% | 7.1% | 35% | 91% (active) | 78.3% (active)
COC(=O)c1ccc([As]=O)cc1N (stereo not given) | 2% | 6% | 98.7% (active) | 1% | 4% | 99.5% (active) | -1% | 4% | 99.3% (active) | -2% | -6% | 98.5% (active) | 3% | 2% | 98.8% (active) | 2% | 7% | 99% (active)
CC1=C(CC/C(C)=C/CCC2(C)CCC([C@H](C)C(=O)O)OO2)C(C)(C)CCC1 (stereo not given in full) (tested in a mixture with another compound) | 18% | 97% (active) | 90.2% (active) | 39% | 97% (active) | 93% (active) | 52% | 96% (active) | 93% (active) | 46% | 97% (active) | 90.5% (active) | 9% | 97% (active) | 92.2% (active) | 51% | 96% (active) | 91.3% (active)
[Cl][Hg][c]1ccco1 | 99% (active) | 99% (active) | 99.5% (active) | 100% (active) | 99% (active) | 99.5% (active) | 100% (active) | 100% (active) | 99.7% (active) | 99% (active) | 99% (active) | 99% (active) | 100% (active) | 100% (active) | 99.4% (active) | 99% (active) | 99% (active) | 99.2% (active)
COc1ccccc1[As]=[As]c1ccccc1OC (stereo not given) | 30% | 99% (active) | 99.5% (active) | 20% | 99% (active) | 99.5% (active) | 48% | 99% (active) | 99.4% (active) | 34% | 99% (active) | 98.3% (active) | 85% (active) | 99% (active) | 99.3% (active) | 75% (active) | 99% (active) | 99.3% (active)
COc1cc(/C=C(/C)[N+](=O)[O-])c([N+](=O)[O-])cc1OC | 29% | 75% (active) | 88.3% (active) | 2% | 33% | 85.5% (active) | 14% | 65% | 71.7% (active) | 3% | 29% | 14.8% | 0% | 54% | 67% | 10% | 35% | 71.7% (active)
CC(=O)NNc1ccccc1 | 6% | 44% | 62.5% | 2% | 52% | 66.2% | 9% | 53% | 68.3% | 2% | 65% | 40% | 7% | 89% (active) | 87% (active) | 14% | 84% (active) | 90.7% (active)
O=P(O)(Oc1ccccc1)Oc1ccccc1.[Ag] | 36% | 71% (active) | 92.2% (active) | 37% | 87% (active) | 94% (active) | 99% (active) | 98% (active) | 94% (active) | 70% (active) | 99% (active) | 93% (active) | 100% (active) | 99% (active) | 92.8% (active) | 37% | 86% (active) | 92.3% (active)
c1ccc2c(c1)[O][Sn][O]2 | 0% | 6% | 98.8% (active) | 1% | 3% | 99.2% (active) | -1% | 1% | 39.8% | 0% | -1% | 98.8% (active) | -1% | 2% | 99.4% (active) | 1% | 3% | 99% (active)
